Reference: PubChem BioAssay (NCATS)
Records with an inconclusive call do not appear. A number with no mark means an inactive call. The source made the active and inactive calls. The call rests on the fitted dose curve; in most records, active means well fitted inhibition curve with a large enough effect; inconclusive means small, poorly fitted or top-dose-only effect; inactive means flat fitted curve, though single readings scatter.

The compounds below were run against Calcium and integrin-binding protein 1 (Homo sapiens) (UniProt Q99828) (assay: Primary qHTS for Identification of Calcium Integrin Binding Protein 1 (CIB1) Competitor (AID 1508620; further: top concentration of the series differs between compounds)). Settings: CIB1-GST / FITC-alphaIIb peptide fluorescence polarization; series mostly up to 57.7 µM; activity change, negative = inhibition: at the top concentration.
Sequence of Calcium and integrin-binding protein 1 (Homo sapiens) (Q99828 whole entry, looked up): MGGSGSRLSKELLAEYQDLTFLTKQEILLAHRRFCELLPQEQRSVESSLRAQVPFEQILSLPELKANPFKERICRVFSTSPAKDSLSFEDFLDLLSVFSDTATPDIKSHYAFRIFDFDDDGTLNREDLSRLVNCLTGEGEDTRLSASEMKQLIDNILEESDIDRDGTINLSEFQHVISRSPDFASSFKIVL
How it was run: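 Fluorescence polarization competition: GST-tagged CIB1 (1 uM final) preincubated with compound 15 min at room temperature, then FITC-labelled alphaIIb peptide (100 nM final) added. After 15 min at room temperature, polarization read at Ex 480/Em 540.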
On the % scale 0 is the no-effect control and ±100 the full control effect.

**Q.** How did the outcome turn out when `CC1=NN(c2ccccc2)C(=O)C1` was run?
**A.** The outcome was “inactive”.

**Q.** `CC(C)OC(=O)C(C(=O)OC(C)C)=C1SC=CS1` was tested. Which outcome did it give?
**A.** Its outcome is “inactive”.

**Q.** With `CC(=O)[C@H]1CC[C@H]2[C@@H]3CCC4=CC(=O)CC[C@]4(C)[C@H]3CC[C@]12C` as the compound, how does the “activity change, negative = inhibition” value read?
**A.** Its value is 0.873%.

**Q.** `NC(=O)c1ccc2[nH]ccc2c1` was tested. Which “activity change, negative = inhibition” value did it give?
**A.** The value was -2.2%.

**Q.** With `NC1(c2ccc(-c3nc4ccn5c(=O)[nH]nc5c4cc3-c3ccccc3)cc2)CCC1` as the compound, how does the outcome read?
**A.** Its outcome is “inactive”.

**Q.** Which “activity change, negative = inhibition” value does the source give for `O=C(O)C1CCCN(CCC=C(c2ccccc2)c2ccccc2)C1` (centres undefined) here?
**A.** Its value is -2.59%.

**Q.** For `Cc1cccc(N(C)C(=S)Oc2ccc3ccccc3c2)c1`, which outcome is on record?
**A.** Its outcome is “inactive”.

**Q.** `N[C@@H](Cc1ccc(O)c(O)c1)C(=O)O` was tested. Which “activity change, negative = inhibition” value did it give?
**A.** The value was 4.04%.

**Q.** For `COc1cc2nc(N3CCCN(C)CC3)nc(NC3CCN(Cc4ccccc4)CC3)c2cc1OC`, which “activity change, negative = inhibition” value is on record?
**A.** The value was -1.59%.

**Q.** For `CCN(C)C(=O)Oc1cccc([C@H](C)N(C)C)c1`, which outcome is on record?
**A.** Its outcome is “inactive”.

**Q.** With `NC(=O)c1cccc(N)c1` as the compound, how does the “activity change, negative = inhibition” value read?
**A.** The value was 6.32%.

**Q.** How did the “activity change, negative = inhibition” value turn out when `S=P(N1CC1)(N1CC1)N1CC1` was run?
**A.** Its value is -0.649%.

**Q.** Which outcome does the source give for `CC[C@H](C)C(=O)O[C@H]1C[C@@H](C)C=C2C=C[C@H](C)[C@H](CC[C@@H]3C[C@@H](O)CC(=O)O3)[C@H]21` here?
**A.** The outcome was “inactive”.

**Q.** Which outcome does the source give for `CCn1cc(C(=O)O)c(=O)c2cc(F)c(N3CCNCC3)nc21` here?
**A.** Its outcome is “inactive”.

**Q.** `CC(C)(Sc1cc(C(C)(C)C)c(O)c(C(C)(C)C)c1)Sc1cc(C(C)(C)C)c(O)c(C(C)(C)C)c1` was tested. Which outcome did it give?
**A.** Its outcome is “inactive”.

**Q.** How did the outcome turn out when `O=C(N[C@H](CO)[C@H](O)c1ccc([N+](=O)[O-])cc1)C(Cl)Cl` was run?
**A.** Its outcome is “inactive”.

**Q.** How did the “activity change, negative = inhibition” value turn out when `Nc1nc(N)c2nc(CNc3ccc(C(=O)NC(CCC(=O)O)C(=O)O)cc3)cnc2n1` (centres undefined) was run?
**A.** The value was -12.1%.

**Q.** For `CCN(CC)CCn1c(=O)c(Cc2ccc(OC)cc2)nc2ccccc21`, which “activity change, negative = inhibition” value is on record?
**A.** Its value is -2.21%.

**Q.** With `CNS(=O)(=O)CCc1ccc2[nH]cc(C3CCN(C)CC3)c2c1` as the compound, how does the outcome read?
**A.** Its outcome is “inactive”.
